FXN GAA850 act: frataxin GAA850 promoter activation; HEK293 lucGAA850 FXN promoter luciferase reporter, 24 h; percent of 10 µM SAHA response; activation, % at 6 µM; actives 0.56% (n = 360,000); AID 540364;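 active = activation above the average of all compounds screened plus 3 SD, cutoff fixed separately per campaign, cut at about 7.5% in these data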
DAX1 inh-1: DAX1 (NR0B1) inhibition, primary screen; inhibition, % at 6.8 µM; HEK293T StAR-luciferase reporter, SF-1/DAX-1 repression relief; actives 1.1% (n = 370,000);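 active = inhibition above the mean over all tested compounds plus 3 SD, cut at about 3.6% in these data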;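 note: higher inhibition means more luminescence from relief of DAX-1 repression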
ssDAF-12 act: activates DAF-12 receptor from parasite S. stercoralis. HEK293 ssDAF-12/GRIP1 lit1-tk-luc reporter, luminescence; % of 3 µM dafachronic acid response. activation, % at 6.8 µM. actives 1% (n = 370,000). AID 652126;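 active = activation above the mean over all tested compounds plus 3 SD, cut at about 0.9% in these data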
DAX1 inh-2: inhibits human nuclear receptor DAX1; P51843; HEK293 Gal4-DAX1 luciferase reporter, luminescence; inhibition, % at 6.75 µM; actives 0.99% (n = 340,000);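 active = inhibition above the mean over all tested compounds plus 3 SD, cut at about 4.2% in these data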;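 note: inhibition shows as a rise in luminescence from relieved DAX1 repression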
hcDAF-12 act: H. contortus DAF-12 activation, primary screen | HEK293 hcDAF-12 lit1-tk-luc reporter, luminescence; 0% DMSO, 100% Δ7-dafachronic acid | activation, % at 6.8 µM | actives 1.4% (n = 370,000);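 active = activation above the mean of all tested compounds plus 3 SD, cut at about 5.5% in these data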
hgDAF-12 ag: hgDAF-12 agonism, primary luciferase screen; HEK293 GAL4-hgDAF12 UAS-luciferase reporter, agonist luminescence; normalized to butyrate control; AID 687014; activation, % at 6.8 µM; actives 1.8% (n = 370,000);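 active = activation above a cutoff set at the mean of all screened compounds plus 3 SD, cut at about 10% in these data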
DAX1 inh confirm: confirmation of human DAX1 (NR0B1) inhibitors; inhibition, % at 6.8 µM; shares compounds with DAX1 inh-1; HEK293T StAR-promoter luciferase reporter, SF-1/DAX-1 repression; AID 652134; actives 87% (n = 2,400);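 active = inhibition above the average of every tested compound plus 3 SD, cut at about 3.8% in these data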;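 note: active compounds raise luminescence by relieving repression of the StAR reporter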
Target sequence (P51843 whole entry, looked up): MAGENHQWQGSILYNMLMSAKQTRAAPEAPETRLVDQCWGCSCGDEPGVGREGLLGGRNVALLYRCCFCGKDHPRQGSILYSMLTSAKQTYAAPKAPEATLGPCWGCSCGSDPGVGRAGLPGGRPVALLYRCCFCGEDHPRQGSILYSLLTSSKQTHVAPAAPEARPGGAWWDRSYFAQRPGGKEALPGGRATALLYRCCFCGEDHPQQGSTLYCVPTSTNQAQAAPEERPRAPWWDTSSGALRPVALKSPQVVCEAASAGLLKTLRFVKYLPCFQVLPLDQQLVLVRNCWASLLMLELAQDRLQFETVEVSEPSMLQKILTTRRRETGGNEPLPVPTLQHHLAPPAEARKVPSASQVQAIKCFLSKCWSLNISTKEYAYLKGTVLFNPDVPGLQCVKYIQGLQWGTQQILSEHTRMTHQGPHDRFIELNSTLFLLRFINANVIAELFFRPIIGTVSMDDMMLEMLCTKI
SF1 AF2mut Luc: nonselective inhibitor or artifact in SF-1 mutant DAX1 counter-screen; inhibition, % at 6.8 µM; shares compounds with DAX1 inh-1; actives 78% (n = 2,400); AID 652136; HEK293 StAR-luciferase, SF-1 AF2 mutant, luminescence;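 active = inhibition above the mean of all tested compounds plus 3 SD, cut at about 3% in these data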
LXRb hcDAF ctr: counter-screen for hcDAF-12 agonists: agonists of human LXR-beta | shares compounds with hcDAF-12 act | activation, % at 6.8 µM | 3,400 tested, under 10 active | HEK293 Gal4-LXR tk-luc reporter, luminescence, 24 h; normalized: DMSO 0%, positive control 100%;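 active = mean percent activation of the reporter above a cutoff set as the average over tested compounds plus their standard deviation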
hcDAF12 conf: hcDAF-12 agonism, confirmation assay | shares compounds with hcDAF-12 act | HEK293 hcDAF-12 lit1-tk-luc reporter, luminescence; % of Δ7-dafachronic acid response | activation, % at 6.8 µM | actives 61% (n = 3,400);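 active = mean activation across triplicate tests above the threshold derived from the earlier primary screen, cut at about 5.5% in these data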
hgDAF12 conf: confirmation of H. glycines DAF-12 agonists. shares compounds with hgDAF-12 ag. HEK293 GAL4-hgDAF12 luciferase reporter, agonist mode; percent of butyrate response. AID 743050. actives 80% (n = 3,300). activation, % at 6.8 µM;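 active = mean activation over triplicate wells above the hit cutoff derived from the earlier primary screen, cut at about 11% in these data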
LXR ag 2: activates human LXR-beta, counter-screen for DAF-12 agonists. activation, % at 6.8 µM. 3,300 tested, under 10 active. HEK293 Gal4-LXR luciferase reporter, 24 h. shares compounds with hgDAF-12 ag. AID 743051;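 active = mean activation of the triplicate above a set limit carried over from the primary screen, none filed active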
Of the large screens only hits and unclear results are named; the others gave an inactive call (follow-up assays come after a bar, where shown). Only some compounds are listed: those with a hit (about 4.5% of all), similar ones and a draw of the others.

Cc1ccc2oc(C(=O)Nc3cc(C)on3)c(C)c2c1	DAX1 inh-1 5.5, ssDAF-12 act 2.5, hcDAF-12 act 11, hgDAF-12 ag 11 | DAX1 inh confirm 13 | SF1 AF2mut Luc 8.0 | LXRb hcDAF ctr inactive | hcDAF12 conf 14
c1ccc(N=NC2=NN(c3ccccc3)CS2)cc1	DAX1 inh-1 6.5, ssDAF-12 act 1.7, hcDAF-12 act 16, hgDAF-12 ag 16 | DAX1 inh confirm 7.0 | SF1 AF2mut Luc 3.4 | LXRb hcDAF ctr inactive | hcDAF12 conf 8.3 | hgDAF12 conf 12 | LXR ag 2 inactive
COC(=O)c1ccc2nc(-c3ccc(Cl)cc3)c(Cc3ccccc3OC)n2c1	none (no result: FXN GAA850 act, DAX1 inh-2)
Cn1c(CCc2ccc(N)cc2)nc2ccccc21	DAX1 inh-1 6.1, hgDAF-12 ag 15.2 | DAX1 inh confirm 9.5 | SF1 AF2mut Luc 5.0 | hgDAF12 conf 14.5 | LXR ag 2 inactive
Cc1ccc2nc(-c3sc4nc(C)ccc4c3N)[nH]c2c1	DAX1 inh-1 5.8, ssDAF-12 act 3.2, hcDAF-12 act 14, hgDAF-12 ag 15 | DAX1 inh confirm 19 | SF1 AF2mut Luc 13 | LXRb hcDAF ctr inactive | hcDAF12 conf 28
Cn1cccc1C(=O)OCc1csc(-c2ccccc2)n1	DAX1 inh-1 5.3, ssDAF-12 act 3.1, hcDAF-12 act 16, hgDAF-12 ag 16 | DAX1 inh confirm 14 | SF1 AF2mut Luc 8.0 | LXRb hcDAF ctr inactive | hcDAF12 conf 17
c1coc(-c2nc3ccccc3s2)c1	none
COC(=O)[C@]12C[C@H](CC(=O)N3CCCC3)C(=O)N(Cc3ccco3)C1=C[C@H](C(C)C)O[C@@H]2C1CC1	none (no result: FXN GAA850 act, DAX1 inh-2)
O=C(NNCc1ccccc1)c1ccccc1	DAX1 inh-1 6.1, hgDAF-12 ag 16 | DAX1 inh confirm 13 | SF1 AF2mut Luc 5.8 | hgDAF12 conf 12 | LXR ag 2 inactive
COc1cccc2cc(-c3csc(NC(=O)CCC(=O)NCCCN4CCC(C)CC4)n3)c(=O)oc12	DAX1 inh-1 4.5, ssDAF-12 act 1.6, hcDAF-12 act 6.2, hgDAF-12 ag 15.5 | DAX1 inh confirm 16.4 | SF1 AF2mut Luc 3.8 | hgDAF12 conf 14.0 | LXR ag 2 inactive
COc1ccc(-c2cn3nc(SCC(=O)NCC4CCCO4)ccc3n2)cc1 (stereo not given)	DAX1 inh-1 13, hgDAF-12 ag 14 | DAX1 inh confirm 8.5 | SF1 AF2mut Luc 4.0 | hgDAF12 conf 15 | LXR ag 2 inactive
CCN(CC)C(=O)CC[C@@H]1CC[C@]2(CCCN(C(=O)c3ccco3)C2)O1	none (no result: FXN GAA850 act, DAX1 inh-2)
COc1ccc(C2=NN3C(C2)c2ccccc2OC32C(=O)N(C)c3ccccc32)cc1 (stereo not given)	DAX1 inh-1 6.6, ssDAF-12 act 2.4, hcDAF-12 act 11.9, hgDAF-12 ag 17.1 | DAX1 inh confirm 4.0 | SF1 AF2mut Luc 4.8 | LXRb hcDAF ctr inactive | hcDAF12 conf inactive | hgDAF12 conf 22.4 | LXR ag 2 inactive
COc1cc(CN2C[C@@H](CO)O[C@@H](n3cnc4c(N5CCOCC5)ncnc43)C2)cc(OC)c1OC	none (no result: DAX1 inh-2)
COc1cc(SC)ccc1C(=O)Nc1ccc2c(c1)OCCO2	DAX1 inh-1 4.7, hcDAF-12 act 8.2, hgDAF-12 ag 14 | DAX1 inh confirm 9.2 | SF1 AF2mut Luc 3.6 | LXRb hcDAF ctr inactive | hcDAF12 conf 7.2 | hgDAF12 conf 16 | LXR ag 2 inactive

Assay outcomes from PubChem BioAssay.
